Assay outcomes (PubChem)
NCOA3 inh: SRC3 coactivator transcriptional activity inhibitors, primary screen, cell-based, luminescence | Nuclear receptor coactivator 3 (Homo sapiens), Q9Y6Q9 | HEK293 GAL4-SRC3 luciferase reporter | inhibition, % at 3.6 µM | 360,000 tested, 0.17% active | AID 588352, 2011;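 active = inhibition above a per-campaign cutoff, the mean of all compounds plus 3 SD, cut at about 60% in these data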;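 note: 0% = DMSO-treated cells and 100% = gossypol-treated cells at 36 µM; higher means less SRC3-driven luciferase light from the GAL4 reporter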
NCOA2 inhibitor: inhibition of GAL4-SRC2 driven luciferase reporter, primary screen, SRC2 inhibitor project, cell-based, luminescence | HEK293 GAL4-SRC2 luciferase reporter | 370,000 tested, 0.17% active | inhibition, % at 9 µM;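 active = inhibition above the mean inhibition of all tested compounds plus 3 SD, set per campaign, cut at about 52% in these data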;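 note: 0% = DMSO treated cells and 100% = cells given Gossypol at 36 µM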
Target sequence (Q15596 whole entry, looked up, the tested form may be a part): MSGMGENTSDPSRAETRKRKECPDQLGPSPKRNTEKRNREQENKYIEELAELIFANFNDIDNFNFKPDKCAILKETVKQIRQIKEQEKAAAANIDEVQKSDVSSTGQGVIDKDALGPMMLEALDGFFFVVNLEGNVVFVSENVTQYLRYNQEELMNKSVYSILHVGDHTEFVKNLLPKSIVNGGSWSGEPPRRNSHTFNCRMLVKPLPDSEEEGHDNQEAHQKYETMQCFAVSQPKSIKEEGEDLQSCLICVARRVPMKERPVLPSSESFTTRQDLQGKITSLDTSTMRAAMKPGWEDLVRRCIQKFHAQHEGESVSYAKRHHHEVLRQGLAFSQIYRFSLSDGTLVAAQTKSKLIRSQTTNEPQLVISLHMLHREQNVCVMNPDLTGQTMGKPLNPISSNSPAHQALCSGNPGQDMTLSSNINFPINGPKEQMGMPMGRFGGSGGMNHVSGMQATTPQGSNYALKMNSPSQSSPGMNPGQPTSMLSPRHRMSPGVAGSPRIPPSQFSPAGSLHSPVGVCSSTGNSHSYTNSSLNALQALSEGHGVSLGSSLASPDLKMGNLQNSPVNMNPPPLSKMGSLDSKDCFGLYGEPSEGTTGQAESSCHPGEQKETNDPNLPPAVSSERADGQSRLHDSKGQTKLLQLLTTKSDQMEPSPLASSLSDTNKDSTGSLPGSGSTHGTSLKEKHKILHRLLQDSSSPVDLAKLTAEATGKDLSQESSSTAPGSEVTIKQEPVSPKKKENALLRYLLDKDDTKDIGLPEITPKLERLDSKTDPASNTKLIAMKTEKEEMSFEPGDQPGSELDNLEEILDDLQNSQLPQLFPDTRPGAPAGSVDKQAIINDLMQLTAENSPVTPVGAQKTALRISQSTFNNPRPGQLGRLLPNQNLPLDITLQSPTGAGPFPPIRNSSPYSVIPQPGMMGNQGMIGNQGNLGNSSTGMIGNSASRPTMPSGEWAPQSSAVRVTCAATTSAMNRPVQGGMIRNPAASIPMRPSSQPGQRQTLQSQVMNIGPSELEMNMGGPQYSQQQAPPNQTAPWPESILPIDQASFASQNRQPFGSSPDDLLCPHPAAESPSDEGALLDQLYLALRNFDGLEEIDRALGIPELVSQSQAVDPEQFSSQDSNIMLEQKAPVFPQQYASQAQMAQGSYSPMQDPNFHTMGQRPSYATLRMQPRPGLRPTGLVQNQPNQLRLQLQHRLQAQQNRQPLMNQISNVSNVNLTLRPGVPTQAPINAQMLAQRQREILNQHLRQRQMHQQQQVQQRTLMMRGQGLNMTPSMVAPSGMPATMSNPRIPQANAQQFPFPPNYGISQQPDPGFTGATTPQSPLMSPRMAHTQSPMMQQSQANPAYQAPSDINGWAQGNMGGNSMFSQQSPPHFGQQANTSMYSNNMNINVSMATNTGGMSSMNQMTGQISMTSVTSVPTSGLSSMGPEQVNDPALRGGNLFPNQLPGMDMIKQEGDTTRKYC
SRC1 inh: SRC1 coactivator transcriptional activity inhibitors, primary screen, cell-based, luminescence; Nuclear receptor coactivator 1 (Homo sapiens), Q15788; HEK293 GAL4-SRC1 luciferase reporter; inhibition, % at 3.6 µM; 360,000 tested, 0.12% active;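 active = inhibition above the campaign mean plus 3 SD, with each screening campaign given its own cutoff, cut at about 60% in these data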;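 note: 0% = DMSO treated cells and 100% = gossypol at 36 µM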
NR2F2 inh: NR2F2 transcriptional activity inhibitors, primary screen, cell-based, luciferase reporter, HEK293T, luminescence; HEK293T NGFI-A luciferase reporter; inhibition, % at 8.6 µM; 370,000 tested, 0.7% active; AID 686940, 2013;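 active = inhibition above a per-plate cutoff, mean inhibition of test wells between control levels plus 3 SD, cut at about 38% in these data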;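 note: cells cotransfected with COUP-TFII expression vector driving the NGFI-A reporter; 0% = median of COUP-TF2 test wells and 100% = reporter-only cells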
NR5A2 inv ag: LRH-1 (NR5A2) inverse agonists, primary screen, cell-based, luminescence, HEK293T, StAR-luciferase reporter; inhibition, % at 3.6 µM; Nuclear receptor subfamily 5 group A member 2 (Homo sapiens), O00482; 360,000 tested, 0.13% active; AID 602396, 2012; LRH-1 transfected, 24 h;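 active = inhibition above the mean inhibition of all tested compounds plus 3 SD, cut at about 73% in these data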;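 note: 0% = DMSO wells and 100% = reporter-only cells lacking LRH-1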
GalR3 antag: GalR3 antagonists in HEK293 cells, primary screen, cell-based, fluorescence readout; Galanin receptor type 3 (Homo sapiens), O60755; HEK293 GalR3-CNG cAMP membrane potential fluorescence; galR3 body fused to GalR1 C-terminus; inhibition, % at 3 µM; 360,000 tested, 0.44% active; AID 651719, 2012;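 active = inhibition above the screen-wide average plus 3 SD, cut at about 13% in these data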;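 note: forskolin and galanin both at EC90 stimulate the cells; cAMP rise reported by CNG channel membrane potential dye signal; 0% = forskolin plus galanin with DMSO and 100% = forskolin alone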
GalR3 conf: GalR3 antagonist hit confirmation, cell-based, fluorescence, triplicate; shares compounds with GalR3 antag; HEK293 GalR3 CNG cAMP biosensor, membrane potential fluorescence; galR3 fused to GalR1 carboxy tail; challenged with forskolin and galanin at EC90; inhibition, % at 3 µM; 1,600 tested, 59% active; AID 652245, 2013;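 active = inhibition above the primary screen's cutoff, the mean inhibition of all screened compounds plus 3 SD, cut at about 13% in these data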;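 note: 0% = forskolin plus galanin and 100% = forskolin alone with DMSO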
CNG parental: nonspecific cAMP agonists in parental HEK-CNG cells, counter-screen for GalR3 antagonist project, cell-based, fluorescence, high throughput; activation, % at 3 µM; HEK293-CNG parental cells, cAMP membrane potential fluorescence; normalised: DMSO wells 0%, forskolin wells 100%; shares compounds with GalR3 antag; 1,600 tested, 10% active; in the data active = activation above about 1.3%
Numbers without * were called inactive; . = no result shown. The list is not random: actives were taken first. Their share in the collection is about 1.1%.

SMILES	NCOA3 inh	NCOA2 inhibitor	SRC1 inh	NR2F2 inh	NR5A2 inv ag	GalR3 antag	GalR3 conf	CNG parental
O=S(=O)(c1ccc(Cl)cc1)N1CCN(S(=O)(=O)N2CCCCCC2)CC1	7	-12	-18	-20	-9	16*	3	0
O=C(CSc1nnc(-c2ccco2)n1-c1ccc(Cl)cc1)Nc1ccccc1-c1ccccc1	.	11	.	0	.	.	.	.
CCOc1ccc(S(=O)(=O)Nc2nc3ccccc3nc2N2CCN(C)CC2)cc1	1	11	-3	-12	43	20*	17*	0
COc1ccc(OC)c(S(=O)(=O)N2CCCC(C(=O)N3CCN(Cc4ccccc4)CC3)C2)c1 (stereo unspecified)	.	-4	.	8	.	.	.	.
COCCNC(=O)C1CCCN(C(=O)C2(c3ccc(Cl)cc3)CCCC2)CC1 (stereo unspecified)	0	-6	-8	8	14	-6	.	.
CSc1ccccc1NC(=O)c1cnc2scc(C)n2c1=O	-50	-43	-44	-99	-1	23*	5	0
CCOc1ccc2[nH]c(SCC(=O)OC)c([N+](=O)[O-])c2c1	17	9	10	5	4	20*	17*	-1
O=C(Nc1ccccc1NS(=O)(=O)c1ccc(F)cc1)C1CCC1	10	1	4	8	-19	.	-3	0
COCCCNC(=O)C[C@H]1C[C@@]2(C(=O)OC)C(=C[C@H](COCc3ccccc3)O[C@@H]2C)N(Cc2ccco2)C1=O	.	21	.	-26	.	.	.	.
CC1(C)CC(N2CCN(c3ccccc3)CC2)=CC(=[N+]2CCCC2)C1	57	17	29	33	62	-1	.	.
COc1ccc(C2=NS(=O)(=O)N(C)C(C(=O)NC(C)c3ccccc3)=C2)cc1OC (stereo unspecified)	-4	-1	-14	-3	35	6	.	.
C=CCCC(=O)N1CCC(C(=O)NC2CCCc3ccccc32)CC1 (stereo unspecified)	.	-4	.	1	.	.	.	.
COc1ccc(/C=C/C(=O)Nc2ccc(C(C)=O)cc2)cc1S(=O)(=O)N1CCOCC1	2	5	4	12	13	-1	.	.
COC(=O)CCCN=C1SCCN1Cc1ccccc1	-23	21	-71	-24	-2	15*	8	0
Cc1cc(C(=O)N/N=C(\CCC(=O)O)c2cccs2)c2ccccc2n1	10	12	4	9	9	17*	-5	1
COCCOC(=O)c1[nH]c2c(c1C)C(=O)CC(c1cc(OC)ccc1OC)C2 (stereo unspecified)	5	-26	6	-22	1	-3	.	.
CCOC(=O)COc1cccc2c(=O)n(CC(=O)NCc3ccc(F)cc3)ccc12	-4	23	-6	-72	14	15*	22*	1
C#CCN1C(=O)[C@]2(OCCC=C[C@H]2C)c2cc(OC)ccc21	.	-1	.	3	.	-6	.	.
CSc1ncccc1C(=O)NCC(c1cccs1)N1CCOCC1 (stereo unspecified)	7	13	0	-5	-3	16*	-1	0
Cc1ccccc1CN1CCCCC(NC(=O)c2ccccc2C)C1=O (stereo unspecified)	.	-8	.	3	.	.	.	.
CC(C)Oc1cccc(-c2n[nH]c(=S)n2N=Cc2cccc([N+](=O)[O-])c2)c1	.	-7	.	-14	.	.	.	.
COc1ccc(C(C(=O)NC2CCCCC2)N(C(=O)CCl)c2ccc(OC)cc2)cc1 (stereo unspecified)	41	.	-14	.	2	.	.	.
